# Reference: PubChem BioAssay (NCI)
# The panel holds about 79,000 compounds, 15% with a hit somewhere; the sample as a whole holds those more often. A number with no mark means an inactive call. The source made the active and inactive calls. Cut-off read from the data, not from the text of the source: active = growth inhibition above about 70%; inactive = the rest. Where a SMILES comes first, the peptide text is derived from it. The star is where a group is joined. Cbz = O=C(OCc1ccccc1)*
# Assays:
# [1] = NCI Yeast Anticancer Drug Screen. Data for the rad50 strain (AID 155);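 note: 0% = growth of vehicle-only cultures of the same strain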; conditions: S. cerevisiae rad50 strain growth inhibition; at 50.0 µM; active compounds read high
# Method in brief: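 A DNA repair-deficient yeast mutant serves as the test organism; compound-induced growth inhibition is calculated against vehicle-treated cells.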
# [2] = NCI Yeast Anticancer Drug Screen. Data for the mec2-1 strain (AID 157); conditions: S. cerevisiae mec2-1 strain, at 50.0 µM, active compounds read high
# Method in brief: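 Using mec2-1 yeast: add compound, measure growth, express inhibition versus vehicle-treated cultures.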
# [3] = NCI Yeast Anticancer Drug Screen. Data for the sgs1 mgt1 strain (AID 161);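 note: 0% = growth of cultures given vehicle only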; conditions: S. cerevisiae sgs1 mgt1 strain, at 50.0 µM, active compounds read high
# Method in brief: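 Growth of a repair-deficient yeast mutant was monitored after compound treatment and expressed as inhibition relative to vehicle-treated cultures.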
# [4] = NCI Yeast Anticancer Drug Screen. Data for the cln2 rad14 strain (AID 165);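 note: 0% = growth equal to vehicle treated cultures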; conditions: S. cerevisiae cln2 rad14 strain, at 50.0 µM, active compounds read high
# Method in brief: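 Yeast strain cln2 rad14, bearing defects in cell cycle control and DNA repair, serves as the test system; values reflect growth inhibition compared with vehicle.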
# [5] = NCI Yeast Anticancer Drug Screen. Data for the bub3 strain (AID 167); conditions: S. cerevisiae bub3 mutant strain, at 50.0 µM, active compounds read high
# Method in brief: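 Inhibition values come from growth of compound-treated mutant yeast normalised to vehicle-treated controls.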
# [6] = NCI Yeast Anticancer Drug Screen. Data for the mlh1 rad18 strain (AID 175); conditions: S. cerevisiae mlh1 rad18 strain growth inhibition; at 50.0 µM; active compounds read high
# Method in brief: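 Steps: expose repair-defective yeast to compound; measure growth; express inhibition against vehicle-treated controls.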
SMILES,growth inhibition [1],growth inhibition [2],growth inhibition [3],growth inhibition [4],growth inhibition [5],growth inhibition [6]
COC(=O)N/N=C/c1ccc(C)cc1,-4.1%,-8.05%,-10%,-37.9%,-3.9%,-4.1%
NCC1OCOC2C(C(=O)O)OCOC12 (stereo not drawn),10.6%,2.6%,14.3%,-16%,3.8%,-3.7%
CCCCNc1nc2c(=O)n(C)c(=O)n(C)c2s1,-6.3%,-0.6%,-3.1%,-17.4%,-5.9%,9.75%
COc1ccc(C2(C)C=C(C)C=C(C)C2=O)cc1 (stereo not drawn),-5.1%,2.9%,-12.2%,-15.9%,-9.65%,7.75%
O=C(O)c1ccc(CS(=O)(=O)c2ccccc2C(=O)O)cc1,9%,-0.6%,2.05%,15.8%,5.6%,20.2%
O=c1c2c([nH]c(=S)n1-c1ccccc1)NCCC2,-13.8%,-1.25%,-11.6%,3.3%,9.55%,0.4%
O=C1OC(=O)C2C1C1C=CC2C1(c1ccccc1)c1ccccc1 (stereo not drawn),9.05%,4.25%,8.95%,-5.65%,25.5%,7%
CCCCCC1c2cc(O)ccc2OC1N1CCOCC1 (stereo not drawn),49.2%,44.5%,47.5%,48.6%,46.7%,88.7% (active)
O=c1[nH]cnc2c1ncn2CCCCc1ccccc1,8.4%,-5.25%,8.45%,0.9%,5.7%,14.8%
O=C(Nc1ccc2c(c1)C(O)c1ccccc1-2)C(F)(F)F (stereo not drawn),11.4%,-4.3%,18.9%,8.35%,6.85%,16.1%
Cc1cc(C)nc(NS(=O)(=O)c2ccc(NC(=O)c3cccn4c(=O)c5ccccc5nc34)cc2)n1,12.7%,0.6%,16.9%,27.6%,27.1%,0.25%
COC1OC(CS(=O)(=O)O)C(O)C(O)C1O (stereo not drawn),-44.5%,-2.15%,-1.85%,-13.6%,-31.9%,-4.3%
OCCc1cc2ccccc2c2ccccc12,-3.55%,6.75%,-4.8%,-11.9%,-15.9%,-12.9%
CCOC(=O)C(=CNc1ccc(F)c(F)c1)C(=O)OCC,-0.4%,1.55%,-8.35%,-2.2%,26.1%,-36%
CCCCCCCCCCCCCCCCSCCOC(=O)C1C2CCC(O2)C1C(=O)O (stereo not drawn),55.9%,-18.4%,10.4%,13.9%,30.2%,37.6%
C=CC(=O)OCC(C)(C)COC(=O)C=C,3.3%,-34.5%,-16.7%,16.1%,19.8%,-12.6%
O=S(=O)(CCS(=O)(=O)c1ccccc1)c1ccccc1,-11.4%,-10.2%,-22.9%,-41.5%,-15.3%,-0.1%
CCN(CC)CCOc1cc(C)ccc1C(C)C,-6.05%,-12.6%,2.95%,-32%,-8.1%,26.4%
COc1ccc(C(=O)C[C@H]2CCC[C@@H](CC(=O)c3ccc(OC)cc3)N2C)cc1,14.4%,5.05%,5.05%,12%,0.25%,8.1%

SMILES,growth inhibition [1],growth inhibition [2],growth inhibition [3],growth inhibition [4],growth inhibition [5],growth inhibition [6]
Nc1ccc(Nc2c3ccccc3nc3ccccc23)cc1,96% (active),33%,23.4%,10.3%,23.4%,69.3%
Cc1cc(C)[n+](C)c(/C=C/c2cccc([N+](=O)[O-])c2)n1,6.55%,-6.95%,4.85%,16.4%,3.4%,11.1%
CC(C)CC(O)C(C)C (stereo not drawn),-18.3%,-15.8%,0.15%,31.3%,-6.8%,1.35%
CCC(=O)N(C)[C@@H]1Oc2ccc(O)cc2[C@]1(C)c1cc(O)ccc1O,0.35%,2.25%,14.8%,19.9%,6.7%,9.95%
COc1cc2c(c([N+](=O)[O-])c1)NC(=O)CS2,-81.2%,-60.5%,-17.2%,-4.5%,0.95%,-28.1%
CCCC(Sc1nc(N)nc2nc[nH]c12)C(=O)O (stereo not drawn),-18.7%,-10.2%,-26.3%,-24.3%,-29%,4.9%
C/C=C(/C)c1cccc(OCc2ccccc2)c1OCc1ccccc1,-19.1%,9.35%,-5.65%,-21.6%,-17.3%,-7.05%
Cc1cc2c(C(C)C)c(O)c(O)c(C=Nc3ccccc3O)c2c(O)c1-c1c(C)cc2c(C(C)C)c(O)c(O)c(C=Nc3ccccc3O)c2c1O,-25.3%,-9.2%,-20.9%,-23.4%,-9.75%,-26.3%
CC(C)=CCC1=C(OCC(=O)O)C(=O)c2ccccc2C1=O,30.9%,1.45%,12.8%,-2.7%,20.1%,23.1%
COC(=O)/C=C/c1ccc(OP(=O)(O)O)c(OC)c1,-22.1%,-8.9%,-30.6%,-20.6%,-56.7%,-15.4%
N=C(N)SCCSC(=N)N,-13.5%,-8.4%,-30.6%,9.7%,-16.4%,12.9%
COc1ccc(-c2c3c(n(C4OC(COC(C)=O)C(OC(C)=O)C(OC(C)=O)C4OC(C)=O)c(=S)c2C#N)CCCC3)cc1 (stereo not drawn),-17.9%,-13.2%,3.4%,2.05%,-1.95%,-5%
Nc1ccnc(Cl)n1,-2.45%,-6.05%,-13.2%,0.4%,0.4%,-0.95%
COC(=O)C(NC(=O)C(C)NC(=O)C1CCCN1C(=O)CNC(=O)C(CO)NC(=O)C(NC(=O)OCc1ccccc1)C(C)O)C(C)O (stereo not drawn) (Cbz-TSGPAT-OMe; configuration not given here),3.3%,-5.9%,-4.7%,-10.2%,-7.8%,10.6%
O=C(CCCCCCCCC(=O)OCCCn1cc(C(=O)NC(=O)OCc2ccccc2)c(=O)[nH]c1=O)OCCCn1cc(C(=O)NC(=O)OCc2ccccc2)c(=O)[nH]c1=O,-28.6%,-41.7%,-25.6%,1.7%,-24.2%,-36.8%
COc1ccc(OC)c(C2SCC(=O)N2c2nncs2)c1 (stereo not drawn),-19.8%,6%,15.2%,-17.6%,-8.7%,2.2%
CCCCC(CC)COC(=O)CCl (stereo not drawn),21.1%,10.7%,8.3%,-14.8%,-1.6%,21.8%
O=C(COC(=O)c1cccc([N+](=O)[O-])c1)c1ccc(Br)cc1,6.55%,20.3%,1.55%,-16.2%,7.3%,5.8%
O=C(Sc1c(-c2ccccc2)c(=O)n(-c2ccccc2)c(=S)n1-c1ccccc1)c1ccc(Cl)cc1,2.75%,3.9%,16.1%,-4.35%,5.4%,12.8%
